As usually defined, the inhibition is the change of the read-out against control, counted positive when it falls.

Consider 93 molecules from PubChem BioAssay AID588335 (The Scripps Research Institute Molecular Screening Center, 2011).

Structures are written as SMILES. The whole screen tested about 360,000 compounds, of which about 4,500 (1.2%) were called active. Rule as the data show it: active = inhibition above about 30%; inactive = the rest. Shown is part of a subset that was picked to be rich in actives.

The experiment is described as follows: GDH-TPI coupling enzyme inhibitors, primary screen, artefact control for M. tuberculosis FBA inhibitor project, biochemical, absorbance, full deck (AID 588335).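 Also: 0% = DMSO wells and 100% = wells lacking the enzyme.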 Conditions: GDH-TPI coupled enzyme counterscreen, NADH absorbance; at 4.8 µM; active compounds read high. On the technique in general: The purpose of a counterscreen is to sort out artefacts and off-target activity.
With `O=C(NCCCO)/C(=C\C=C\c1ccccc1)NC(=O)c1ccccc1Cl`, the inhibition is 34.7% (active).
In the case of `CCc1nnc(NS(=O)(=O)c2ccc(NC(=O)c3cccc(OC(F)(F)C(F)F)c3)cc2)s1` it was -13% (inactive); in that of `COc1cc(Nc2nc3ccc(Cl)cc3n3cnnc23)cc(OC)c1OC`, -2.21% (inactive); in that of `CCOc1ccccc1/C=N/Nc1nc2ccccc2o1`, 8.78% (inactive).
In the case of `N#Cc1c(-c2ccccc2)nc(SCc2cccc(C(F)(F)F)c2)[nH]c1=O` it was -3.35% (inactive).
Take `CCCOc1ccc2c3c(c(=O)oc2c1OCCC)CCC3`: the inhibition was 13.5% (inactive).
In the case of `Cn1c(-c2ccc(C(=O)c3ccccc3)s2)nc2ccccc21` it was 38.1% (active).
Under `CCCCOc1ccc(Cl)cc1CSc1nncn1N` stands -8.67% (inactive).
Under `CCc1nnc(NS(=O)(=O)c2ccc(NC(=S)NC(=O)/C=C/c3cccs3)cc2)s1` stands 32.2% (active).
Turning to `COc1cccc(C(=O)NC(=O)Nc2nc(C)cc(C(F)(F)F)n2)c1`, the inhibition is -10% (inactive).
In the case of `Nc1ccccc1-c1nc2ccncc2[nH]1` it was 17.8% (inactive); in that of `Cc1ccc(C)c(NC(=O)NNC(=O)c2ccc3ccccc3c2O)c1`, 12.5% (inactive).
In the case of `COc1cc2nc(CN(C)Cc3ccc(F)cc3)[nH]c(=O)c2cc1OC`, the inhibition was -3.88% (inactive).
Under `COc1cc(/C=N/NC(=S)Nc2cccnc2)cc(OC)c1O` stands 31.5% (active); under `OC(c1ccccc1)c1nc(/C=C/c2ccc(C(F)(F)F)cc2)cs1` (stereo not drawn), 7.08% (inactive); under `O=C1C2CCCN2C(=O)N1CCCCN1CCN(c2cccc(C(F)(F)F)c2)CC1` (stereo not drawn), 15.7% (inactive).
As for `Cc1ccc(C)c(S(=O)(=O)N(C)c2ccc(OC(=O)C3CCN(C(=O)c4ccc(F)cc4)CC3)cc2)c1`, the inhibition was -2.88% (inactive).
`CCOC(=O)[C@H]1CCC[C@@H](NS(=O)(=O)c2ccc(NC(C)=O)cc2)C1`: the inhibition was -3.39% (inactive).
Consider `CCOC(=O)Cn1c(=O)n(Cc2ccc(OC)cc2)c(=O)c2cccnc21`, for which the inhibition was 5% (inactive).
In the case of `O=C(O)C1=CCCN(CCON=C(c2ccccc2)c2ccccc2)C1` it was -4.66% (inactive); in that of `CC1C(=O)N2CCCc3cc(S(=O)(=O)NCc4ccc(F)cc4)cc1c32` (stereo not drawn), 6.01% (inactive).
With `Cc1ccc(-c2nc3ccccc3[nH]c2=O)cc1`, the inhibition is 32.1% (active).
In the case of `O=C(Nc1cc(C(F)(F)F)ccc1Cl)c1cc2nc3c(c(C(F)(F)F)n2n1)CCCC3` it was -11.5% (inactive).
Consider `OCC(O)C1OCOC(C(O)CO)C1O` (stereo not drawn), for which the inhibition was 3.51% (inactive).
As to `Cc1c(C(=O)NC2CCCCC2)oc2ccccc12`, the inhibition is 5.98% (inactive).
For the molecule `COc1cc(OC)cc(-c2c(-c3cccs3)c3cc(-c4ccc(OC)nc4)ccc3n2C)c1`, the inhibition was 23.8% (inactive).
Under `CN(CCO)c1ccc(/C=N/Nc2nncc3ccccc23)cc1` stands 15.2% (inactive); under `CCCCCCCCn1c2c(c(=N)c3c1CCC3)CCCC2`, -7.26% (inactive).
Under `COc1ccccc1C(=O)Nc1ccnn1C1CCN(C(=O)C(C)(C)C)CC1` stands 2.52% (inactive); under `O=C(CN1C(=O)NC2(CCCCCC2)C1=O)Nc1ccc([N+](=O)[O-])cc1`, 22.4% (inactive); under `COc1cc(OC)c(OC)cc1CN1CCN(C(=O)c2cccc3ccccc23)CC1`, 0% (inactive).
With `CCc1ccc(Nc2ncc3c(n2)CC(c2ccco2)CC3=O)cc1` (stereo not drawn), the inhibition was 37.7% (active).
`CC(C)NC(=O)NCCCCCCS(C)=O` (stereo not drawn): the inhibition was 16.7% (inactive).
Regarding `CCc1ccc(NC2Nc3cc(C)nn3S2)cc1` (stereo not drawn), the inhibition is 3.7% (inactive).
Under `COc1cccc(N2CCN(C3CC(=O)N(c4ccc(Cl)cc4)C3=O)CC2)c1` (stereo not drawn) stands -9.65% (inactive); under `Cc1ccc(OCCCC(=O)Nc2ccc(N3CCOCC3)cc2)cc1`, -5.32% (inactive).
In the case of `CCn1c(O)c(N=NC(=O)c2cccc(S(=O)(=O)N3CCCCC3)c2)c2ccccc21` it was 4.32% (inactive); in that of `Fc1ccccc1/C=N/Nc1cc(N2CCCCC2)ncn1`, 18.5% (inactive).
For the molecule `Cc1noc(C)c1COc1ccc2ccc(=O)oc2c1`, the inhibition was 6.47% (inactive).
Under `Nc1nc(NCCCN2CCOCC2)nc(Nc2ccccc2)c1[N+](=O)[O-]` stands 28.5% (inactive); under `NC(=O)C1CCN(C(=O)c2cc(S(=O)(=O)N3CCN(c4ccccc4)CC3)ccc2Cl)CC1`, 0% (inactive); under `Cc1ccc(S(=O)(=O)Nc2nc(C)cc(N/N=C/c3ccc(O)cc3)n2)cc1`, 31.1% (active).
Under `CCOC(=O)c1sc(NC(=O)C(CC)Sc2nccn2C)nc1C` (stereo not drawn) stands 10.2% (inactive).
Under `O=C(NCCCn1ccnc1)/C(=C\c1ccccc1F)NC(=O)c1ccccc1` stands -0.75% (inactive); under `O=C1COc2ccc(C(=O)COC(=O)c3cccnc3Cl)cc2N1`, 1.57% (inactive); under `CCOC(=O)c1sc(/N=C/Nc2nc(C)c(C(=O)OCC)s2)nc1C`, 0.95% (inactive).
Take `CN(C)S(=O)(=O)c1cccc(NC(=O)COC(=O)c2cc(=O)[nH]c(=O)[nH]2)c1`: the inhibition was -1.24% (inactive).
Consider `O=C(C[C@H]1C[C@H]2c3cc(NS(=O)(=O)c4ccc(F)cc4)ccc3O[C@H]2[C@H](CO)O1)NCc1cc(F)ccc1F`, for which the inhibition is -2.37% (inactive).
Consider `CC1(C)CC(N(Cc2ccccc2)C(=O)Cc2ccccc2)CCO1` (stereo not drawn), for which the inhibition is -7.26% (inactive).
Under `O=C(COc1ccc2c3c(c(=O)oc2c1)CCCC3)NCC(O)c1ccccc1` (stereo not drawn) stands 10.6% (inactive); under `COc1cc(/C=N/Nc2nn3cnnc3c3ccccc23)cc(OC)c1OC`, 43.1% (active); under `CCOc1ccc(C(C(=O)NCCOC)N(CCOC)C(=O)CCC(=O)Nc2ccccn2)cc1` (stereo not drawn), 5.17% (inactive).
Under `O=C1CC(c2ccccc2)C(=O)N2C(=O)CC(c3ccccc3)C(=O)N12` (stereo not drawn) stands 1.76% (inactive); under `Cc1nnc(SCc2cccc(Cl)c2)n(N)c1=O`, -5.68% (inactive); under `O=S(=O)(Cc1nnnn1-c1ccccc1)c1ccccc1`, -3.16% (inactive).
In the case of `Cc1cc(C)n(-c2nnc(C)n2NC(=O)c2cccc(Cl)c2)n1` it was -3.66% (inactive); in that of `CNC(=S)N/N=C/c1cn(Cc2ccc(C)cc2)c2ccccc12`, 37% (active); in that of `O=C(O)c1ccc(N/N=C/c2ccc3ncccc3c2)cc1`, 34% (active).
As to `COc1ccc(/C=N/NC(=O)c2ccc3c(c2)OCCO3)c(OC)c1`, the inhibition was 35.4% (active).
With `COc1ccc(OC)c(/C=N/NC(=O)c2ccc[n+](CC(=O)c3ccccc3)c2)c1`, the inhibition is 11.2% (inactive).
In the case of `Cc1cccc(C)c1NC(=S)N(Cc1cccnc1)Cc1ccccc1Cl` it was 0.63% (inactive); in that of `O=C(NCC1CCCO1)/C(=C/c1ccc(Cl)cc1)NC(=O)c1ccccc1` (stereo not drawn), 0% (inactive); in that of `Cn1c(=NC(=O)c2ccco2)sc2cccc(F)c21`, 51% (active).
`CCn1c(SCC(=O)NC2CC2)nnc1-c1ccccc1OC`: the inhibition was -0.34% (inactive).
Under `COc1ccc(Cl)cc1C=CC=NNC(=O)c1ccncc1` stands 50% (active); under `CN1CCC(=NNC(=O)CN(c2cccc(Cl)c2)S(C)(=O)=O)CC1`, 3.59% (inactive).
In the case of `Cc1ccc(-c2nnc(-n3nnc4ccccc43)c3ccccc23)cc1` it was 6.42% (inactive); in that of `O=C(Nc1ccc(N2CCOCC2)cc1)c1cccc2c(-c3ccc(F)c(F)c3)coc12`, 1.77% (inactive).
As to `COCCNC(=S)N(CCc1c(C)[nH]c2ccc(C)cc12)Cc1cccnc1`, the inhibition was 0% (inactive).
As for `Cn1c(Cn2nnc3ccccc32)nnc1SCC(=O)c1ccccc1F`, the inhibition is -1.22% (inactive).
As for `O=C(Nc1ccc(F)c([N+](=O)[O-])c1)C1CCCO1` (stereo not drawn), the inhibition is 7.32% (inactive).
Under `Cn1c(=O)n(C)c2cc(/C=N/NC(=O)c3cccc(Br)c3)ccc21` stands 31.9% (active); under `CCNC(=S)N(CCN(CC)CC)Cc1cc2cc3c(cc2[nH]c1=O)OCCO3`, 27.9% (inactive); under `CCCn1nc(NS(=O)(=O)c2ccc(F)cc2)c2cc3ccccc3nc21`, 6.9% (inactive).
As to `COc1ccccc1/C=C/C=N/NC(=O)CN1CCN(Cc2ccccc2)CC1`, the inhibition was 49.7% (active).
Consider `CCCCC(=O)Nc1nc(C)c(-c2csc(Nc3ccc(Cl)cc3)n2)s1`, for which the inhibition is 11.2% (inactive).
Turning to `CC1(C)CC(=O)C(C2c3ccccc3S(=O)(=O)c3ccccc32)C(=O)C1`, the inhibition is 3.51% (inactive).
In the case of `O=C(Cn1nnc(-c2ccccc2)n1)N/N=C/c1ccc(-c2ccc(Cl)cc2)o1` it was 11.2% (inactive); in that of `CC1(C)CC(=O)C2=C(C1)NCN(CCCN1CCOCC1)C2`, 6.39% (inactive).
In the case of `O=C(CN1CCOCC1)N1CCCc2c1c(=O)oc1ccc(OCc3ccccc3)cc21` it was 31.5% (active); in that of `CCc1nnc(NC(=O)[C@@H](NC(=O)c2cccc(C)c2)C(C)C)s1`, -6.25% (inactive); in that of `O=C(O)c1ccc(COCC(F)(F)F)cc1`, 6.06% (inactive).
In the case of `CC(NCC(=O)Nc1ccccc1C(=O)NC1CC1)c1ccccc1Cl` (stereo not drawn) it was -5.56% (inactive); in that of `CCc1nnc(NC(=O)/C=C/c2ccc(C)o2)s1`, 40.7% (active); in that of `O=S(=O)(Nc1ccccc1)c1ccc(NS(=O)(=O)c2cccs2)cc1`, 14.9% (inactive).
Turning to `COCCn1c(C)cc(C(=O)CN2c3cccc4cccc(c34)S2(=O)=O)c1C`, the inhibition was 3.51% (inactive).
In the case of `CCC(C)[C@H](NC(=O)N1c2ccccc2NC(=O)[C@@H]1C(C)C)C(=O)N[C@@H](Cc1ccccc1)C(=O)O` (stereo partly drawn) it was 10.8% (inactive); in that of `Clc1cc(-c2ccc(/C=N/n3cnnc3)o2)ccc1Br`, 18.6% (inactive); in that of `Cc1cc2c(C)nc(N/N=C/c3ccccc3)nc2o1`, 28.5% (inactive).
In the case of `CN1CCN(c2ncc3c(n2)CC(c2ccccc2F)CC3=O)CC1` (stereo not drawn) it was 4.15% (inactive); in that of `COc1ccc2ccccc2c1CNCc1ccccn1`, -14.6% (inactive).
On to `O=C(Cn1cc2c(n1)CCCCC2)NCCN1CCOCC1`, for which the inhibition is -6.93% (inactive).
In the case of `COc1ccc(CC2c3cc(OC)c(OC)cc3CC[N+]2(C)CCC(=O)OCCCCCOC(=O)CC[N+]2(C)CCc3cc(OC)c(OC)cc3C2Cc2ccc(OC)c(OC)c2)cc1OC` (stereo not drawn) it was -11.1% (inactive).
